The source of these data is PubChem BioAssay.

Several values for one entry are separate records, joined by “and”; a condition that tells them apart may be missing. Equal entries are not always repeated. Values without a mark were called inactive. For some of these results: Potency and affinity values are given separately. Activity calls are given as the source filed them. Unless noted, no rule for the calls is given here.

Experiment [1] in a line: antimalarial activity against Dd2 strain (AID 2302;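 active = growth inhibition above 50% at the single 2 µM test dose, taken to imply half-maximal potency below 2 µM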;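 also: 0% = DMSO untreated growth and 100% = chloroquine plus artemisinin killed control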). Particulars: P. falciparum Dd2 in RBCs, LDH growth readout, 72 h; at 2 µM; stronger effect = higher value.
The nature of experiment [2]: human hepatoma cell viability loss – ATP luminescence, cytotoxicity control for P. falciparum antimalarial project, primary screen (AID 2303;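 active = inhibition above 50%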;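 also: 0% = DMSO wells and 100% = digitonin-killed cells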). The conditions noted are these: HepG2 viability, 24-48 h, at 10 µM, stronger effect = higher value.
The target in experiment [3] is L-lactate dehydrogenase (Plasmodium falciparum (isolate CDC / Honduras)) (UniProt Q27743). The experiment can be described thus: PfLDH activity inhibition – cell lysate, 3D7 strain, counter-screen for P. falciparum growth inhibition project (AID 2304).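 Also: 0% = vehicle and 100% = reference inhibitor.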 The conditions noted are these: P. falciparum 3D7 crude extract, LDH APAD/NBT absorbance; at 2 µM; stronger effect = higher value.
Sequence of L-lactate dehydrogenase (Plasmodium falciparum (isolate CDC / Honduras)) (Q27743 whole entry, looked up): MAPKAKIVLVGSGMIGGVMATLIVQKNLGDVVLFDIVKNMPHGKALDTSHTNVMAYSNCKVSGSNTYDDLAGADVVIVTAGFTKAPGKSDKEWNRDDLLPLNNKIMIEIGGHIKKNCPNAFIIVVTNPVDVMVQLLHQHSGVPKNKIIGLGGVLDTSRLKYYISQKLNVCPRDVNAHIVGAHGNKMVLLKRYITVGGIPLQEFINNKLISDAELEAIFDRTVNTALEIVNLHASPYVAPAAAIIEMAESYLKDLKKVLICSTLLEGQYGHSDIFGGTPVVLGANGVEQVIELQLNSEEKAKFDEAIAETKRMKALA

The nature of experiment [4]: inhibition of 3D7 malaria parasite growth – strain 3D7 (AID 2306).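 Also: 0% = DMSO wells and 100% = chloroquine plus artemisinin control wells.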 Particulars: P. falciparum 3D7 erythrocytic growth, LDH absorbance, 72 h; at 2 µM; stronger effect = higher value.
Experiment [5] concerns the target Calcium-dependent protein kinase 1 (Plasmodium falciparum (isolate 3D7)) (UniProt P62344). The experiment can be described thus: PfCDPK1 kinase inhibitors, biochemical, TCAMS library (AID 1159585; cut-off not given, nearly all actives have IC50 up to about 0.98 µM;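 also: inhibitors leave more ATP so luminescence rises with inhibition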). The conditions noted are these: recombinant PfCDPK1, Kinase-Glo ATP depletion luminescence. On the technique in general: Kinase-Glo reads ATP consumption through a luciferase reaction.

The target of experiment [6] is Plasmodium falciparum protein kinase 6 (PK6, PF3D7_1337100) (UniProt Q8IDW1). The experiment is described as follows: PfPK6 kinase inhibitors, biochemical, TCAMS library (AID 1159586). The conditions noted are these: recombinant PfPK6, Kinase-Glo ATP depletion luminescence.
Sequence of Plasmodium falciparum protein kinase 6 (PK6, PF3D7_1337100) (Q8IDW1 1-305): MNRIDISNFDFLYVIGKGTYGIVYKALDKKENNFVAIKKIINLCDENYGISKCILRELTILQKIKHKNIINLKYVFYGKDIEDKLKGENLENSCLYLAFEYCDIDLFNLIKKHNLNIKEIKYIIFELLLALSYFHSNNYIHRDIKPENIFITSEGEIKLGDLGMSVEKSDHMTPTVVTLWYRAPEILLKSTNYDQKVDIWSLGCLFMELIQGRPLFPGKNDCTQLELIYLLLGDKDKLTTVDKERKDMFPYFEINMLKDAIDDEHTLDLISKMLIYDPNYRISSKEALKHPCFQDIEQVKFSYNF
Experiment [7] addresses Protein kinase 7 (PK7), Plasmodium falciparum 3D7 (PF3D7_0213400) (UniProt Q7YTF7). The experiment is described as follows: inhibition of Plasmodium PK7 catalytic activity – biochemical, TCAMS antimalarial set, Kinase-Glo luminescence (AID 1159587). The conditions noted are these: recombinant PfPK7, Kinase-Glo ATP depletion luminescence.
For experiment [8], the target named is Calcium-dependent protein kinase 4 (Plasmodium falciparum (isolate 3D7)) (UniProt Q8IBS5). The experiment can be described thus: PfCDPK4 kinase inhibitors, biochemical, TCAMS library (AID 1159588; cut-off not given, nearly all actives have IC50 up to about 0.91 µM). Particulars: recombinant PfCDPK4, Kinase-Glo ATP depletion luminescence.
Sequence of Calcium-dependent protein kinase 4 (Plasmodium falciparum (isolate 3D7)) (Q8IBS5 whole entry, looked up): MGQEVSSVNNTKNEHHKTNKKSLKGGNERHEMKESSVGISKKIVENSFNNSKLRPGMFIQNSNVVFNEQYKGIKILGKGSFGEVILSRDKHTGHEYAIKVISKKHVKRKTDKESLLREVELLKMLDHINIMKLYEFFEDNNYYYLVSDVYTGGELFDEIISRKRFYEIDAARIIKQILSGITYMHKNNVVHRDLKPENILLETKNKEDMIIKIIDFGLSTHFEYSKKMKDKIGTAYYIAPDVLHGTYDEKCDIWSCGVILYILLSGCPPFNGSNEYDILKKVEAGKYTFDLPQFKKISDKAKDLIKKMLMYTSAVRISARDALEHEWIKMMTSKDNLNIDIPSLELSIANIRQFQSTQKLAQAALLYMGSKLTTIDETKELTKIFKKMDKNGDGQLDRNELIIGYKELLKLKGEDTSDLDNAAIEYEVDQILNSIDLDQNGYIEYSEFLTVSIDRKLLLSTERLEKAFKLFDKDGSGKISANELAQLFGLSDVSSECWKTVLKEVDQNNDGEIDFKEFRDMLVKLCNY

Sequence of Calcium-dependent protein kinase 1 (Plasmodium falciparum (isolate 3D7)) (P62344 whole entry, looked up): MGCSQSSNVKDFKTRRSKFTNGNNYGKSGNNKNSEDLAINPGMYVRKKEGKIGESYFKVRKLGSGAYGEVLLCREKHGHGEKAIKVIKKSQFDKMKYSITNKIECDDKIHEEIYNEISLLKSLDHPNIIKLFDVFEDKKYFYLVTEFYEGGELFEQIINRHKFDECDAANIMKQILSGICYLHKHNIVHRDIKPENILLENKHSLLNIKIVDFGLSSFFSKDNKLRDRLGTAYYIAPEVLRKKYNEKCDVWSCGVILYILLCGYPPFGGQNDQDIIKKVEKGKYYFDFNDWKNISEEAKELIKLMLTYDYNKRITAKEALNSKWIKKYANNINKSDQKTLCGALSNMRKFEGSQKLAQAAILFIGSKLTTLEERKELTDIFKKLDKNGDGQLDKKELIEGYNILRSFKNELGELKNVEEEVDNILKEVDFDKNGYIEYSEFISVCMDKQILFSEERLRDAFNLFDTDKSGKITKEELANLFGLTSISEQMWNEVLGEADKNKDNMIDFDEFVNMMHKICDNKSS
Sequence of Protein kinase 7 (PK7), Plasmodium falciparum 3D7 (PF3D7_0213400) (Q7YTF7 1-343): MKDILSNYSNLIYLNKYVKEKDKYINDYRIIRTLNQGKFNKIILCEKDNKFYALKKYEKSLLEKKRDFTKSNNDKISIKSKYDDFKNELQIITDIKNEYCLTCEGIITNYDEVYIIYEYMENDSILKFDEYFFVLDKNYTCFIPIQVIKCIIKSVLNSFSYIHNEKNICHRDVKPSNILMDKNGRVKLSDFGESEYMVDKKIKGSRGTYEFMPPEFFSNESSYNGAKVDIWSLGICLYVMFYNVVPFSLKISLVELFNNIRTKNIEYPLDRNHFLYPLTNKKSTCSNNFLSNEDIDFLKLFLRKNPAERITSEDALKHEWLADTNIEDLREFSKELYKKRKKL

The term inhibition denotes the change of the read-out against control, counted positive when it falls. For the compound `CCNc1cc(C)nc(Nc2ccc(NS(=O)(=O)c3ccccc3)cc2)n1`, the growth inhibition is 54% (active) in experiment [1] and 100% (active) in experiment [4]. Moreover, the inhibition in experiment [2] is 41%; in experiment [3] it was -3%. The result in experiment [5], in experiment [6], in experiment [7] and in experiment [8] was inactive.
As to `CC(C)C1CCc2nc(N)nc(N)c2C1` (stereo unspecified), the growth inhibition in experiment [1] is -2%; in experiment [4], 95% (active). Also, the results for the inhibition in experiment [2] and in experiment [3] were 70% (active) and -5%, respectively. The outcome in experiment [5], in experiment [6], in experiment [7] and in experiment [8] was inactive.
Regarding `CC(C)C(C)(C#N)NC(=O)CSc1nc2ccc([N+](=O)[O-])cc2s1` (stereo unspecified), the growth inhibition in experiment [1] was 81% (active); in experiment [4], 95% (active). Besides, the inhibition in experiment [2] was -11%; in experiment [3], 3%. Besides, the result in experiment [5], in experiment [6], in experiment [7] and in experiment [8] was inactive.
Turning to `CCc1cc(I)c2c(c1)C(NCCCNc1cc(=O)c3ccccc3[nH]1)CCN2` (stereo unspecified), the results for the growth inhibition in experiment [1] and in experiment [4] were 32% and 89% (active), respectively. Also, the inhibition is 19% in experiment [2] and -1% in experiment [3]. Further, the outcome in experiment [5], in experiment [6], in experiment [7] and in experiment [8] was inactive.
Regarding `Oc1ccc(CCNc2nc(NCCCOc3ccccc3-c3ccc(F)cc3)nc(N3CCNCC3)n2)cc1`, the growth inhibition in experiment [1] was 8%; in experiment [4], 85% (active). The values for the inhibition in experiment [2] and in experiment [3] were 30% and -1%, respectively. Moreover, the result in experiment [5], in experiment [6], in experiment [7] and in experiment [8] was inactive.
In the case of `NOCCCOc1ccc(Cl)cc1`, the growth inhibition in experiment [1] is 0%; in experiment [4], 98% (active). Besides, the inhibition in experiment [2] was 12%; in experiment [3] it was 0%. Further, the outcome in experiment [5], in experiment [6], in experiment [7] and in experiment [8] was inactive.
For `O=C(CCCCCNC(=O)c1ccc(O)c(-c2ccc(Cl)c(Cl)c2)c1)NCCN1CCCCC1`, the growth inhibition in experiment [1] is 1%; in experiment [4], 93% (active). In addition, the inhibition is -4% in experiment [2] and 0% in experiment [3]. For the same compound, the result in experiment [5], in experiment [6], in experiment [7] and in experiment [8] was inactive.
Turning to `CC(CCc1ccccc1)NCC(O)c1ccc2c(c1)S(=O)(=O)c1ccccc1N2` (stereo unspecified), the values for the growth inhibition in experiment [1] and in experiment [4] were 4% and 95% (active), respectively. For the same compound, the inhibition is 17% in experiment [2] and 0% in experiment [3]. Also, the outcome in experiment [5], in experiment [6], in experiment [7] and in experiment [8] was inactive.
On to `CCCc1cn2c3c(cc(C(=O)N[C@@H](Cc4ccccc4)[C@H](O)CNC4CCCCC4)cc13)N(CC)S(=O)(=O)CC2`, for which the growth inhibition in experiment [1] and in experiment [4] was 98% (active) each time. For the same compound, the inhibition is 2% in experiment [2] and -2% in experiment [3]. For the same compound, the result in experiment [5], in experiment [6], in experiment [7] and in experiment [8] was inactive.
As for `O=c1cc(NCCCNCc2cc(F)cc(C(F)(F)F)c2)[nH]c2ccccc12`, the results for the growth inhibition in experiment [1] and in experiment [4] were 15% and 92% (active), respectively. For the same compound, the values for the inhibition in experiment [2] and in experiment [3] were -6% and 1%, respectively. The result in experiment [5], in experiment [6], in experiment [7] and in experiment [8] was inactive.
With `Cc1cc(N(C)C)nc(Nc2ccc(NC(=O)c3ccccc3F)cc2)n1`, the growth inhibition was 26% in experiment [1] and 89% (active) in experiment [4]. Besides, the inhibition is 0% in experiment [2] and 4% in experiment [3]. In addition, the result in experiment [5], in experiment [6], in experiment [7] and in experiment [8] was inactive.
With `CC(=O)Nc1ccc(CN2Cc3ccc(NC(=O)Nc4ccc(Oc5ccccc5)cc4)cc3C2)s1`, the growth inhibition in experiment [1] is 25%; in experiment [4], 91% (active). The inhibition in experiment [2] was 9%; in experiment [3], 6%. Moreover, the result in experiment [5], in experiment [6], in experiment [7] and in experiment [8] was inactive.
With `CC(CN(C)C)C(=O)Nc1ccc(-c2cccc(-c3nc4ccccc4[nH]3)c2)cc1` (stereo unspecified), the growth inhibition in experiment [1] was 57% (active); in experiment [4], 99% (active). Further, the inhibition is 68% (active) in experiment [2] and 4% in experiment [3]. For the same compound, the outcome in experiment [5], in experiment [6], in experiment [7] and in experiment [8] was inactive.
`COc1ccc(CCn2c(=N)c(C(=O)NCc3cccnc3)cc3c(=O)n4cccc(C)c4nc32)cc1`: the growth inhibition in experiment [1] was 12%; in experiment [4], 92% (active). The results for the inhibition in experiment [2] and in experiment [3] were 5% and 0%, respectively. Also, the result in experiment [5], in experiment [6], in experiment [7] and in experiment [8] was inactive.
For `Cc1cc(OCc2ccncc2)cc2c1C(=O)CC(C)(C)O2`, the figures for the growth inhibition in experiment [1] and in experiment [4] were 0% and 99% (active), respectively. In addition, the inhibition in experiment [2] and in experiment [3] was -5% each time. Moreover, the outcome in experiment [5], in experiment [6], in experiment [7] and in experiment [8] was inactive.
With `Oc1ccccc1CN(CCCN(Cc1ccccn1)Cc1ccccc1O)Cc1ccccn1`, the growth inhibition in experiment [1] and in experiment [4] was 92% (active) in each case. Also, the inhibition is 64% (active) in experiment [2] and 3% in experiment [3]. Also, the outcome in experiment [5], in experiment [6], in experiment [7] and in experiment [8] was inactive.
Take `O=C(NCCCCN1CCCC2c3ccc(O)cc3CCC21)c1ccc(-c2ccccc2)cc1` (stereo unspecified): the growth inhibition in experiment [1] is 25% and 7%; in experiment [4], 96% (active). For the same compound, the inhibition is 32% and 26% in experiment [2]; -8% and 3% in experiment [3]. The outcome in experiment [5], in experiment [6], in experiment [7] and in experiment [8] was inactive.
